The source made the active and inactive calls. Rule for the calls: active = hit-call score of the fitted dose curve at least 0.9, where 1 is the maximum; inactive = score below 0.9.

What is called AC50 is the midpoint of the concentration-response curve, whichever way the signal moves.

Read-out in this assay: Tumor necrosis factor receptor 1 (TNFRSF1A), TNFRSF1A (gene 7132)
As to the kind of experiment: LTEA_HepaRG_TNFRSF1A: Life Technologies and Expression Analysis (LTEA) Assay for Tumor necrosis factor receptor 1 (TNFRSF1A) using HepaRG (AID 2283535). The conditions noted are these: mRNA level, 48 h; actives raise or lower the signal. As for the experimental part: LTEA_HepaRG is a cell based, multiplexed-readout assay that uses HepaRG, a human liver cell line, with measurements taken at 48 hours after chemical dosing on a 96-well plate.LTEA_HepaRG_TNFRSF1A is one of 102 assay component(s) measured in the LTEA HepaRG cell culture assay. It is a marker of Cell proliferation, survival, death.Data from the assay component LTEA_HepaRG_TNFRSF1A was analyzed into 1 endpoint. This assay endpoint, LTEA_HepaRG_TNFRSF1A, was analyzed with bidirectional fitting relative to DMSO as the negative control and baseline of activity. Using a type of inducible reporter, measures of mRNA induction for gain or loss-of-signal activity can be used to understand regulation of transcription factor activity. To generalize the intended target to other relatable targets, this assay endpoint is annotated to the cytokine receptor intended target family, where the subfamily is TNF receptor.
A total of 1060 chemcials from the ToxCast library were tested in eight-point concentration-response experiments. Cell culture and cytotoxicity assays were conducted at Thermo Fisher Scientific's Custom Services facility (Madison, WI). A single lot of human HepaRG cells (Thermo Fisher Scientific, Frederick, MD) was used for the cell culture experiments. 96-well format collagen type I coated plates of human HepaRG cells were prepared using established methods. Briefly, cryopreserved HepaRG cells were thawed, plated at a density of approximately 100,000 cells/well in HepaRG Thaw, Plate, and General Purpose media (HPRG770, Thermo Fisher Scientific), and incubated for 48 hours. 0.5% DMSO was selected as vehicle control to balance the requisite need of DMSO in HepaRG cultures to maintain differentiation (for example, baseline metabolism, proportions of hepatocytes vs. cholangiocytes), while enabling further hepatic receptor pathway activation (for example, PXR and CAR) in response to chemical exposure. 48 hours after plating, the culture medium was replaced with HepaRG Serum-Free Incudtion Media. Cells were exposed to each test chemical in duplicate and maintained in CO2 incubators for another 48 hours. Chemical plates were thawed to room temperature and 200x concentrations of treatment groups were prepared. 8-point conentration-reponse curves were made with the highest exposure at 100 uM, followed by half-log dilutions, all in 0.5% DMSO. Each test plate contained variouse controls, induction positive controls (1mM phenobarbital), cytotoxicity positive controls ([…] aflatoxin B1), vehicle controls (0.5% DMSO), and total lysis controls (0.5% DMSO). Cell morphology images were taken using an Essen IncuCyte FLR automated microscope, with six 96-well plates imaged in about 24 minutes. Images were captured and exported and JPEG files. Spent culture media was transfered to black-well plates for the LDH assay, and remaining media was sorted at -80 C for later use. Cells were treated with RLT buffer and frozen until shipped for gene expression analysis. Total RNA was isolated from the cell suspension in 75 uL of Buffer RLT (Qiagen, Germantown, MD 20874) by Quintiles/Expression Analysis (Durham, NC) using a custom isolation procedure. Total RNA from each plate well was transferred to a preamplification plate. Fluidigm's 96.96 Dynamic ArrayTM (Fluidigm, Amsterdam, the Netherlands) technology was used for gene expression analyses by quantitative reverse transcription polymerase chain reaction (qRT-PCR, performed by Quintiles/Expression Analysis, Durham, NC)89. Standard TaqManTM Assays (Applied Biosystems/ThermoFisher Scientific, Foster City, CA) were used to assess the expression of 93 genes selected based on their selectivity and sensitivity to important hepatic receptors known to be modulated by environmental chemicals; importance in human hepatocyte functionality; and hepatotoxicity. […]
Consider `CC12CC1(C)C(=O)N(c1cc(Cl)cc(Cl)c1)C2=O` (stereo unspecified), for which the call was inactive.

In the case of `CC(=O)[O][Hg][c]1ccccc1`, the AC50 is 27.6 µM (active).

On to `ClC1(Cl)C2(Cl)C3(Cl)C4(Cl)C(Cl)(Cl)C5(Cl)C3(Cl)C1(Cl)C5(Cl)C24Cl` (stereo unspecified), for which the result was inactive.

Consider `C[C@@H]1C[C@@H]([C@H](O)CC2CC(=O)NC(=O)C2)C(=O)[C@@H](C)C1`, for which the AC50 was 80.6 µM (active).

Turning to `CC(C)(C)c1cc(O)ccc1O`, the outcome was inactive.

For the compound `CCC(C)(C)c1ccc(O)c(C(C)(C)CC)c1`, the outcome was inactive.

For `C=CC(=O)OCCCCCC(C)C`, the outcome was inactive.

For `C=C(C)C(=O)[O][Sn]([CH2]CCC)([CH2]CCC)[CH2]CCC`, the result was inactive.

Turning to `CCOP(=S)(OCC)SCSP(=S)(OCC)OCC`, the AC50 is 0.214 µM (active).

`COc1cc(-c2ccc(N)c(OC)c2)ccc1N`: the result was inactive.

Consider `CC(C)(c1ccccc1)c1ccc(O)c(C(C)(C)c2ccccc2)c1`, for which the result was inactive.

For the compound `NC(=O)O`, the compound was called inactive.

Consider `CN(C)N=O`, for which the call was inactive.

On to `Oc1cccc2cccnc12`, for which the call was inactive.

In the case of `CC(C)(OO)c1ccccc1`, the compound was classed as inactive.

For `O=C(O)C(F)(F)C(F)(F)C(F)(F)C(F)(F)C(F)(F)C(F)(F)F`, the call was inactive.

For `O=C1C2(Cl)C3(Cl)C4(Cl)C(Cl)(Cl)C5(Cl)C3(Cl)C1(Cl)C5(Cl)C24Cl` (stereo unspecified), the outcome was inactive.

On to `ClCC(Cl)CCl`, for which the result was inactive.

For the compound `CCCCCCCCc1ccc(O)cc1`, the call was inactive.

On to `O=C(Nc1ccc2[nH]ccc2c1)c1cc2cc(F)ccc2n1Cc1cccc(F)c1`, for which the compound was classed as inactive.

Regarding `O=c1[nH]c(=O)[nH]c(=O)[nH]1`, the outcome was inactive.

As to `O=C(O)C(Cl)(Cl)Cl`, the call was inactive.

Consider `C[C@]12CCC(=O)C[C@@H]1CC[C@@H]1[C@@H]2CC[C@]2(C)[C@@H](O)CC[C@@H]12`, for which the compound was called inactive.

Regarding `CCC(=O)C(CC(C)N(C)C)(c1ccccc1)c1ccccc1` (stereo unspecified), the result was inactive.

As to `O=C(O)C(F)(F)C(F)(F)C(F)(F)C(F)(F)C(F)(F)C(F)(F)C(F)(F)C(F)(F)C(F)(F)C(F)(F)F`, the compound was classed as inactive.

Take `Cn1sc(Cl)cc1=O`: the compound was called inactive.

Consider `Cc1ccccc1N`, for which the outcome was inactive.

As to `CC(C)(C)CC(C)(C)c1ccc(O)cc1`, the compound was called inactive.

Take `O=[N+]([O-])c1ccc(O)c([N+](=O)[O-])c1`: the AC50 was 4.42 µM (active).

For the compound `CCOP(=S)(OCC)Oc1nc(Cl)c(Cl)cc1Cl`, the outcome was inactive.

With `CCN1CCC2(CC1)COc1cc3c(cc12)N(C(=O)c1ccc(-c2ccc(-c4nnc(C)o4)cc2C)cc1)CC3`, the AC50 is 21.6 µM (active).
